Shown are actives, neighbours in structure and some others; about 6.5% of the full set was active somewhere.
TGFb inhibitor = blocks TGF-b signaling; HepG2 CAGA-GFP TGF-b/SMAD3 reporter, GFP fluorescence, 18 h; TGF-beta stimulated, 500 pg/mL final; Potency, µM (doses to about 46.1 µM), usual class: inhibitors; 1.2% of 410,000 active; also: nearly all actives have a fitted effect of over 65% in size
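TGF-beta reporter screen: HEPG2 CAGA-GFP, 1% FBS, 500 pg/mL TGF-beta final, 18 h; per-cell GFP summed per well; curves fitted and categorized by class.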
HT1080-NT tox = kills 2HG-producing HT-1080-NT fibrosarcoma cells. HT-1080-NT fibrosarcoma viability, CellTiter-Glo ATP luminescence, 48 h. Potency, µM (titrated, usually from 46.1 µM), hits mostly cytotoxic. 1.6% of 360,000 active;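 also: NT is the 2HG producing partner of a matched IDH1 knockdown line; nearly all actives have a fitted effect of over 55% in size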
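750 cells/well, RPMI + 5% FBS; 2 h settle, compound pin-transfer, 48 h at 37 degrees C. CellTiter-Glo 10 min RT, luminescence. Normalized to DMSO and media-only wells.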
HT1080 IDH1KD tx = toxicity to HT-1080 IDH1 knockdown cells (counter line); 2% of 360,000 active; AID 686971; Potency, µM (titrated, usually from 46.1 µM), hits mostly cytotoxic; HT-1080 IDH1 knockdown viability, ATP luminescence, 48 h
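CellTiter-Glo luminescence after 48 h compound exposure at 37 degrees C of IDH1-knockdown HT-1080 cells in 5% FBS RPMI. %Activity scaled between DMSO wells and cell-free media wells, with curves fitted and assigned curve classes.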
IL1B secr inh = blocks inflammasome-driven IL-1 beta release; 4.7% of 360,000 active; THP-1 LPS/ATP IL-1B secretion, AlphaLISA, 16 h; stronger effect = lower value; activity change, % at 57.5 µM; in the data active = activity change below about -50%; inconclusive = mostly about -30% to -49%
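THP-1 cells pretreated 1 hr with compounds (up to 57.5 uM final), then stimulated with LPS (250 ng/mL final) plus ATP (1.25 mM final); secreted IL-1B measured by AlphaLISA after 16 hr, decreased signal indicating inhibition.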
HepG2 tox = HepG2 cytotoxicity, counter-screen for TGF-b inhibitors; HepG2 CAGA-GFP viability, ATP luminescence, 18 h; Potency, µM (titrated, usually from 46.1 µM), actives largely listed as cytotoxic; 0.76% of 410,000 active; AID 588856
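CellTiter-Glo luminescence gave cytotoxicity after 18 hours at 37 degrees C. The cells were HepG2 CAGA-GFP in 1% FBS DMEM, stimulated with 500 pg/mL TGF-beta after compound addition. %Activity was normalised to no-cell wells (complete cell-killing) and DMSO (no toxicity), and curves were fitted and classified.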
Giardia killer = Giardia lamblia killing; Giardia lamblia trophozoite viability; AID 540267; activity change, % at 7.66 µM, hits read low; 0.15% of 340,000 active; in the data active = activity change below about -80%; inconclusive = between about -30% and that limit;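 also: parasites exposed to compound for two days anaerobically before the ATP read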
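Each well holds 100 Giardia trophozoites and compound. After two days (48 hrs) at 37 deg C in anaerobic conditions, ATP is quantified by luminescence.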
Large screens that a line does not name were inactive. Unless noted, calls follow the shape of the dose curve; as a rule, active = well fitted curve in the direction sought with a large enough effect; inconclusive = small, poorly fitted or top-dose-only effect, or another doubt; inactive = no such curve, though single readings can be large; an effect the other way counts as inactive or inconclusive.

CCCCNCC#CCOc1cc(C)ccc1C(C)C	IL1B secr inh -70
O=C(c1ccc(S(=O)(=O)N2CCCCCC2)cc1)N1CCN(Cc2ccccc2)CC1	IL1B secr inh inconclusive
CC(=O)c1sc(N/N=C2\CC3CCC2(C)C3(C)C)nc1C (stereo not drawn)	HT1080-NT tox 23µM, HT1080 IDH1KD tx inconclusive
Cc1cc(C)c(NC(=S)NC(=O)c2ccccc2)cc1C	HT1080 IDH1KD tx inconclusive (no result: Giardia killer)
Cc1nc2ccc(Br)cn2c1C(=O)N/N=C\c1ccc(C(C)C)cc1	none
COc1cc2cnc(-c3ccccc3)c(-c3ccc(C(F)(F)F)cc3)c2cc1OC	TGFb inhibitor 11µM
COc1ccccc1NS(=O)(=O)c1cc(N2Cc3ccccc3C2=N)ccc1N1CCOCC1	TGFb inhibitor inconclusive, HT1080 IDH1KD tx inconclusive, IL1B secr inh -95.9
O=[N+]([O-])c1cccc(N/N=C/c2ccc(N3CCOCC3)cc2)c1	HT1080 IDH1KD tx inconclusive, IL1B secr inh -63
CCOC(=O)C1=C(CCl)NC(=O)NC1c1ccc2c(c1)OCO2 (stereo not drawn)	TGFb inhibitor inconclusive, HT1080-NT tox inconclusive, HT1080 IDH1KD tx inconclusive, IL1B secr inh -99.9
COc1ccc(NC(=S)N(CCN2CCOCC2)Cc2cc3cc4c(cc3[nH]c2=O)OCCO4)cc1	IL1B secr inh -61
Cc1ccc(-n2nc(C)c(NC(=O)CCl)c2C)cc1C	TGFb inhibitor inconclusive, HT1080-NT tox inconclusive, HT1080 IDH1KD tx inconclusive, IL1B secr inh -104
Cc1cccc(N2CCN(C(=O)C3CCN(c4ncnc5c4nc4n5CCCCC4)CC3)CC2C)c1 (stereo not drawn)	TGFb inhibitor inconclusive, HT1080-NT tox inconclusive, HT1080 IDH1KD tx inconclusive, IL1B secr inh inconclusive
Cc1c(C(=O)Nc2c(F)cccc2F)sc2ncnc(N3CCN(c4ccccc4)CC3)c12	HT1080 IDH1KD tx inconclusive, IL1B secr inh -57
COCCn1nnnc1C(c1cc2cc(OC)c(OC)cc2[nH]c1=O)N1CCN(c2ccc(O)cc2)CC1 (stereo not drawn)	none
OCC1OC(n2cnc3c(NCCc4ccccc4)ncnc32)C(O)C1O (stereo not drawn)	HT1080-NT tox 2.06µM, HT1080 IDH1KD tx inconclusive
COc1cc(C2C3C(=O)N(Cc4ccccc4)C(=O)C3ON2c2ccccc2)cc(OC)c1O (stereo not drawn)	none
COc1ccc(C(=O)N(C)C2CCCN(Cc3ccccc3F)C2)cc1C (stereo not drawn)	none
Cc1cc(C)cc(NC(=O)c2cc(S(=O)(=O)NCCC3=CCCCC3)ccc2F)c1	TGFb inhibitor inconclusive (no result: HT1080-NT tox, HT1080 IDH1KD tx, IL1B secr inh, Giardia killer)
COc1ccc(Cl)cc1NC(=O)CN(C)CC(=O)Nc1ccccc1-c1ccccc1	HT1080 IDH1KD tx inconclusive
CCN1/C(=C/C=C/c2oc3ccc(-c4ccccc4)cc3[n+]2CC)Oc2ccc(-c3ccccc3)cc21	HT1080-NT tox 2.59µM, HT1080 IDH1KD tx 0.92µM, IL1B secr inh -107.4
CC(/C=C1\SC(=S)N(NC(=O)c2ccc(C)cc2)C1=O)=C\c1ccccc1	none
CCOC(=O)c1sc(NC(=O)CCN2CCN(CC)CC2)c(C(=O)OCC)c1C	TGFb inhibitor inconclusive, HT1080-NT tox 23µM, HT1080 IDH1KD tx 18µM, IL1B secr inh -215
Cc1[nH]c2ccccc2c1/C=N/NC(=O)c1cccc(S(=O)(=O)Nc2cccc(C(F)(F)F)c2)c1	TGFb inhibitor 10µM
N#Cc1c(N2CCN(C(=O)c3ccccc3Cl)CC2)nc(-c2ccccc2)c2c1CCCC2	TGFb inhibitor inconclusive, IL1B secr inh -58
O=c1c2ccc(F)cc2sn1-c1ccccc1	TGFb inhibitor 11µM, HT1080 IDH1KD tx inconclusive, IL1B secr inh -106 (no result: Giardia killer)
O=C(Cn1cc[n+](CC(=O)c2ccc(Cl)cc2Cl)c1)c1ccc(Cl)cc1Cl	TGFb inhibitor inconclusive, IL1B secr inh -82
Cc1cccc(NC(=S)NC(=O)/C=C/c2ccco2)c1	HT1080-NT tox inconclusive, HT1080 IDH1KD tx inconclusive
Cc1ccccc1NC(=S)NCc1cccs1	none
C#CCOCCOCCOCCNc1nc(N2CCN(C(=O)CCCCCCCCCCNC(=O)Cn3cc(CCCCCN)nn3)CC2)nc(N2CCN(C(=O)CCCCCCCCCCNC(=O)[C@H]([C@@H](C)CC)n3cc(CCCCCN)nn3)CC2)n1	TGFb inhibitor inconclusive, HT1080-NT tox inconclusive, HT1080 IDH1KD tx inconclusive, IL1B secr inh -106
COCCN1CCN(C(=O)c2ccc3nc(Cc4ccc(OC)c(OC)c4)oc3c2)CC1	HT1080-NT tox 7.3µM
Cc1ccsc1/C=N/NC(=O)c1ccc(Cn2cc(Br)cn2)o1	none
COc1ccc(NS(=O)(=O)c2cc(NC(=O)c3cncc(Br)c3)ccc2OC)cc1	none
COc1ccc2c(c1)[n+](=O)c(C(C)=O)c(C)n2[O-]	Giardia killer inconclusive
Cc1oc(-c2ccccc2Cl)nc1CS(=O)CC(=O)NCc1ccc(Cl)cc1 (stereo not drawn)	TGFb inhibitor 8.9µM
CC(C)Oc1cccc(C(=O)C2CCCN(C(=O)c3cc(C(F)(F)F)[nH]n3)C2)c1 (stereo not drawn)	IL1B secr inh -54
CCOc1cc(C)c(S(=O)(=O)Nc2ccc3cn[nH]c3c2)cc1C	TGFb inhibitor inconclusive, IL1B secr inh -70
N#Cc1c(-c2ccc3c(c2)OCO3)csc1N	IL1B secr inh -60.0
CC(C)OC(=O)c1ccc(Cn2nnc3ccccc3c2=O)cc1	none
CC(C)c1cccc(C(C)C)c1NC(=O)CNCC(O)c1ccccc1 (stereo not drawn)	none
CCOP(=O)(OCC)c1nc(-c2ccccc2Cl)oc1N1CCOCC1	TGFb inhibitor inconclusive, HT1080-NT tox inconclusive
CC(C)=CCC/C(C)=C/CNC(=O)C[C@H]1C[C@H](C(=O)N2CCCCC2)[C@@]2(C)c3[nH]c4cc(CCC(=O)N(C)C)ccc4c3CCN2C1=O	TGFb inhibitor inconclusive, IL1B secr inh -68
O=C(/C=C/c1ccco1)NC(=S)Nc1cccc([N+](=O)[O-])c1	HT1080-NT tox 20.6µM, HT1080 IDH1KD tx 13µM
CCC(=O)Nc1ccc(SC#N)cc1C	TGFb inhibitor inconclusive, HT1080-NT tox inconclusive, HT1080 IDH1KD tx 7.9µM, IL1B secr inh -101
CCCCNC(=NCc1cccc(C(F)(F)F)c1)Nc1ccccc1	HT1080-NT tox inconclusive, HT1080 IDH1KD tx 23µM, IL1B secr inh -83
COc1cccc(CNC(=O)c2ccc(C)c(S(=O)(=O)N3CCCCC3)c2)c1	IL1B secr inh -58
O=C(CNc1cc(S(=O)(=O)N2CCCC2)ccc1OCC(F)(F)F)Nc1ccc(SC(F)F)cc1	IL1B secr inh -68
O=C(COC(=O)/C=C/c1cccc(C(F)(F)F)c1)NCc1ccco1	none
COc1ccc(C(CNC(=O)c2oc3cc(Br)ccc3c2C)N2CCCCC2)cc1 (stereo not drawn)	Giardia killer inconclusive
CC(=O)c1ccc(Nc2nc(C(N)C(C)C)cs2)cc1 (stereo not drawn)	IL1B secr inh inconclusive (no result: Giardia killer)
Cc1nnc(Sc2nc3c(c(=O)n(C)c(=O)n3C)n2Cc2ccccc2Cl)s1	none

Screening results as filed in PubChem.
